Assays:
Conditions in all cases: concentration: 1 μM, replicates: in singlicate; n = 1
[1] = tested on: T1, VEGFR2
T1 construct: gene KDR

[2] = tested on: T2, VPS34
T2 construct: gene PIK3C3

[3] = tested on: VRK2
[4] = tested on: WEE1
[5] = tested on: WEE2
[6] = tested on: WNK1
[7] = tested on: WNK2
[8] = tested on: WNK3
[9] = tested on: WNK4
[10] = tested on: T3, YANK1
T3 construct: gene STK32A
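Further: KINOMEscan kinase panel screen.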

Structure (SMILES) | %Inh [1] [%] | %Inh [2] [%] | %Inh [3] [%] | %Inh [4] [%] | %Inh [5] [%] | %Inh [6] [%] | %Inh [7] [%] | %Inh [8] [%] | %Inh [9] [%] | %Inh [10] [%]
COc1cccc(CNC(=O)NC2CCN(c3ccnc(Nc4ccc(F)cc4)n3)C2)c1 (stereo not shown) [GSK1379723] | 1 | 0 | 0 | 3 | 12 | 6 | 13 | 5 | 7 | 0
O=C(Nc1n[nH]c2nc(-c3cccs3)c(Br)cc12)C1CCCC1 [SB-743341] | 28 | 0 | 0 | 0 | 22 | 0 | 5 | 0 | 3 | 24
CC(C)c1ccc(O)cc1Nc1ccnc2ccc(C(F)(F)F)cc12 [GW482059] | 0 | 15 | 0 | 0 | 5 | 1 | 0 | 0 | 0 | 0
O=C1NC(=O)C(c2ccc(Cl)cc2)=C1Nc1cccc(Cl)c1 [SB-317651] | 0 | 90.2 | 90.5 | 0 | 29 | 0 | 27 | 0 | 0 | 0
COc1ccc2cc(-c3nc(-c4ccccc4C(C)C)[nH]c3-c3ccncc3)ccc2c1 [SB-660566] | 0 | 0 | 0 | 12 | 15 | 10 | 14 | 42 | 0 | 16
Cn1cnc2c(N)ncnc21 [SKF-97623] | 100 | 0 | 96.8 | 0 | 29 | 0 | 8 | 0 | 0 | 0
Cn1cncc1C(=O)NC1CCN(c2ccnc(Nc3ccc(F)cc3)n2)C1 (stereo not shown) [GSK1379717] | 17 | 0 | 0 | 7 | 0 | 12 | 0 | 22 | 0 | 3
Cc1ccc(NC(=O)Nc2ccccc2F)cc1-c1ccc(C(=O)Nc2ccncc2)cc1 [GSK1398477] | 0 | 11 | 0 | 26 | 12 | 2 | 0 | 0 | 0 | 5
Cc1c(Cn2c3ccccc3n3c(=O)cc(N4CCOCC4)nc23)cccc1C(F)(F)F [GSK2306394] | 0 | 80 | 0 | 0 | 3 | 2 | 23 | 0 | 0 | 0
CN1c2ccc(-c3ccc(C(N)=O)cc3)cc2-c2[nH]ncc2S1(=O)=O | 21 | 0 | 3 | 14 | 0 | 6 | 0 | 4 | 0 | 0
Fc1ccc(-c2nc[nH]c2-c2ccncc2)cc1 [SB-217360] | 0 | 26 | 19 | 4 | 0 | 11 | 0 | 9 | 2 | 7
CCn1c(-c2ccccc2)nc2cnccc21 [SB-733416] | 0 | 0 | 34 | 8 | 2 | 17 | 0 | 26 | 19 | 0
Cl.Cl.Cl.N#Cc1ccc(CCNc2nccc(-c3cccc(CN4CCNCC4)c3)n2)cc1 [GSK2137462] | 0 | 7 | 0 | 90.8 | 0 | 0 | 0 | 0 | 95.5 | 12
O=C(Nc1n[nH]c2nc(-c3cccs3)c(Br)cc12)C1CC1 [SB-735297] | 0 | 6 | 0 | 0 | 0 | 0 | 0 | 0 | 29 | 0
COc1ccc(CSc2nnc(-c3ccc4c(c3)CCO4)o2)cc1 | 0 | 15 | 0 | 0 | 14 | 0 | 0 | 0 | 0 | 0
CC(C)c1cc(-c2ccc3c(N)n[nH]c3c2)nc(N)n1 [GSK2250882] | 0 | 9 | 4 | 11 | 6 | 0 | 0 | 3 | 0 | 20

— article PMC5540273 (PLoS ONE, 2017)
